Measured values taken from the supplement of paper PMC10849652.
About 7,900 targets were measured; listed, in parts, are those with a hit and a random draw of the rest. About 0.6% of all pairs of compound and target were hits. A number with no mark means an inactive call.

Columns and labels:
Experiment in all cases: log2 fold change, soluble protein after heating vs DMSO (PISA); higher = thermal stabilisation; K562 cells, 10 uM, 30 min; active = over 0.2 and 3.5 SD of the protein, either way, in both replicates (recomputed)
[1] = compound: CC1=C(C=C(C=C1)NC(=O)C2=CC(=CC=C2)C(C)(C)C#N)NC3=CC4=C(C=C3)N=CN(C4=O)C
Procedure, shortened: (§1)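 K562 cells at 2×10^6 cells/mL were exposed to 10 μM compound for 30 min, then aliquots were heated for 3 min across 48°C-58°C, pooled, and extracted in PBS containing 0.5% NP-40 at 4°C. The supernatant after 21,000xg for 90 min was taken as soluble protein and measured by TMTpro 16plex LC-MS/MS with channel sums equalised. Thermal stability is reported relative to control samples, with values from duplicates. Fold changes are given on a log2 scale.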

[2] = compound: CC1=C(C=C(C=C1)NC(=O)C2=CC(=CC=C2)N(C)C)NC(=O)C3=CC=C(C=C3)O
Procedure, shortened: as §1

[3] = compound: CC1=CC=C(C=C1)SC2=C3C=C(SC3=CN=C2)C(=O)N
Procedure, shortened: as §1

[4] = compound: CC1=NC(=CC=C1)C2=C(N=C(N2)C(C)(C)C)C3=CC4=NC=CN=C4C=C3
Procedure, shortened: as §1

Nexturastat A = compound: CCCCN(Cc1ccc(C(=O)NO)cc1)C(=O)Nc1ccccc1 [Nexturastat A]
Procedure, shortened: as §1

vemurafenib = compound: CCCS(=O)(=O)Nc1ccc(F)c(C(=O)c2c[nH]c3ncc(-c4ccc(Cl)cc4)cc23)c1F [vemurafenib]
Procedure, shortened: as §1

[5] = compound: CCCS(=O)(=O)Nc1ccc(F)c(C(=O)c2c[nH]c3ncc(Cl)cc23)c1F
Procedure, shortened: as §1

[6] = compound: CCCc1cc(C)[nH]c(=O)c1CNC(=O)c1cc(-c2ccnc(N3CCN(C)CC3)c2)cc2c1cnn2C(C)C
Procedure, shortened: as §1

givinostat = compound: CCN(CC)Cc1ccc2cc(COC(=O)Nc3ccc(C(=O)NO)cc3)ccc2c1 [givinostat]
Procedure, shortened: as §1

barasertib = compound: CCN(CCCOc1ccc2c(Nc3cc(CC(=O)Nc4cccc(F)c4)[nH]n3)ncnc2c1)CCOP(=O)(O)O [barasertib]
Procedure, shortened: as §1

[7] = compound: CC[C@@H]1C(=O)N(C)c2cnc(Nc3ccc(C(=O)NC4CCN(C)CC4)cc3OC)nc2N1C1CCCC1
Procedure, shortened: as §1

volasertib = compound: CC[C@@H]1C(=O)N(C)c2cnc(Nc3ccc(C(=O)N[C@H]4CC[C@H](N5CCN(CC6CC6)CC5)CC4)cc3OC)nc2N1C(C)C [volasertib]
Procedure, shortened: as §1

[8] = compound: CC[C@H](C)N1C=C(C2=C(C=C(C=C21)C3=CN=C(C=C3)N4CCNCC4)C(=O)NCC5=C(C=C(NC5=O)C)C)C
Procedure, shortened: as §1

epoxomicin = compound: CC[C@H](C)[C@@H](C(=O)N[C@@H]([C@@H](C)O)C(=O)N[C@@H](CC(C)C)C(=O)[C@]1(CO1)C)NC(=O)[C@H]([C@@H](C)CC)N(C)C(=O)C [epoxomicin]
Procedure, shortened: as §1

[9] = compound: CCn1c(C(=O)N(C2CC2)C2CC2)cc2c3c(ncn3C)c(Nc3cc(C)n(C)n3)nc21
Procedure, shortened: as §1

[10] = compound: CCn1cc(-c2ccnc3[nH]c(-c4cccc(CN(C)C)c4)cc23)c(-c2ccc(NC(=O)N(C)C)cc2)n1
Procedure, shortened: as §1

[11] = compound: CN(C)CC(=O)Nc1ccc2[nH]c(=O)c3ccccc3c2c1
Procedure, shortened: as §1

rosiglitazone = compound: CN(CCOC1=CC=C(C=C1)C[C@H]2C(=O)NC(=O)S2)C3=CC=CC=N3 (racemic) [rosiglitazone]
Procedure, shortened: as §1

[12] = compound: CN1C2=C(C3=C1C(=O)N(N=C3)CC4=CC(=CC=C4)N)SC(=C2)S(=O)C
Procedure, shortened: as §1

[13] = compound: CN1CCC(CNc2ccc3ncc(-c4cccc(OC(F)(F)F)c4)n3n2)CC1
Procedure, shortened: as §1

Chain of UniProt Q9H254 (Q9H254 whole entry, looked up): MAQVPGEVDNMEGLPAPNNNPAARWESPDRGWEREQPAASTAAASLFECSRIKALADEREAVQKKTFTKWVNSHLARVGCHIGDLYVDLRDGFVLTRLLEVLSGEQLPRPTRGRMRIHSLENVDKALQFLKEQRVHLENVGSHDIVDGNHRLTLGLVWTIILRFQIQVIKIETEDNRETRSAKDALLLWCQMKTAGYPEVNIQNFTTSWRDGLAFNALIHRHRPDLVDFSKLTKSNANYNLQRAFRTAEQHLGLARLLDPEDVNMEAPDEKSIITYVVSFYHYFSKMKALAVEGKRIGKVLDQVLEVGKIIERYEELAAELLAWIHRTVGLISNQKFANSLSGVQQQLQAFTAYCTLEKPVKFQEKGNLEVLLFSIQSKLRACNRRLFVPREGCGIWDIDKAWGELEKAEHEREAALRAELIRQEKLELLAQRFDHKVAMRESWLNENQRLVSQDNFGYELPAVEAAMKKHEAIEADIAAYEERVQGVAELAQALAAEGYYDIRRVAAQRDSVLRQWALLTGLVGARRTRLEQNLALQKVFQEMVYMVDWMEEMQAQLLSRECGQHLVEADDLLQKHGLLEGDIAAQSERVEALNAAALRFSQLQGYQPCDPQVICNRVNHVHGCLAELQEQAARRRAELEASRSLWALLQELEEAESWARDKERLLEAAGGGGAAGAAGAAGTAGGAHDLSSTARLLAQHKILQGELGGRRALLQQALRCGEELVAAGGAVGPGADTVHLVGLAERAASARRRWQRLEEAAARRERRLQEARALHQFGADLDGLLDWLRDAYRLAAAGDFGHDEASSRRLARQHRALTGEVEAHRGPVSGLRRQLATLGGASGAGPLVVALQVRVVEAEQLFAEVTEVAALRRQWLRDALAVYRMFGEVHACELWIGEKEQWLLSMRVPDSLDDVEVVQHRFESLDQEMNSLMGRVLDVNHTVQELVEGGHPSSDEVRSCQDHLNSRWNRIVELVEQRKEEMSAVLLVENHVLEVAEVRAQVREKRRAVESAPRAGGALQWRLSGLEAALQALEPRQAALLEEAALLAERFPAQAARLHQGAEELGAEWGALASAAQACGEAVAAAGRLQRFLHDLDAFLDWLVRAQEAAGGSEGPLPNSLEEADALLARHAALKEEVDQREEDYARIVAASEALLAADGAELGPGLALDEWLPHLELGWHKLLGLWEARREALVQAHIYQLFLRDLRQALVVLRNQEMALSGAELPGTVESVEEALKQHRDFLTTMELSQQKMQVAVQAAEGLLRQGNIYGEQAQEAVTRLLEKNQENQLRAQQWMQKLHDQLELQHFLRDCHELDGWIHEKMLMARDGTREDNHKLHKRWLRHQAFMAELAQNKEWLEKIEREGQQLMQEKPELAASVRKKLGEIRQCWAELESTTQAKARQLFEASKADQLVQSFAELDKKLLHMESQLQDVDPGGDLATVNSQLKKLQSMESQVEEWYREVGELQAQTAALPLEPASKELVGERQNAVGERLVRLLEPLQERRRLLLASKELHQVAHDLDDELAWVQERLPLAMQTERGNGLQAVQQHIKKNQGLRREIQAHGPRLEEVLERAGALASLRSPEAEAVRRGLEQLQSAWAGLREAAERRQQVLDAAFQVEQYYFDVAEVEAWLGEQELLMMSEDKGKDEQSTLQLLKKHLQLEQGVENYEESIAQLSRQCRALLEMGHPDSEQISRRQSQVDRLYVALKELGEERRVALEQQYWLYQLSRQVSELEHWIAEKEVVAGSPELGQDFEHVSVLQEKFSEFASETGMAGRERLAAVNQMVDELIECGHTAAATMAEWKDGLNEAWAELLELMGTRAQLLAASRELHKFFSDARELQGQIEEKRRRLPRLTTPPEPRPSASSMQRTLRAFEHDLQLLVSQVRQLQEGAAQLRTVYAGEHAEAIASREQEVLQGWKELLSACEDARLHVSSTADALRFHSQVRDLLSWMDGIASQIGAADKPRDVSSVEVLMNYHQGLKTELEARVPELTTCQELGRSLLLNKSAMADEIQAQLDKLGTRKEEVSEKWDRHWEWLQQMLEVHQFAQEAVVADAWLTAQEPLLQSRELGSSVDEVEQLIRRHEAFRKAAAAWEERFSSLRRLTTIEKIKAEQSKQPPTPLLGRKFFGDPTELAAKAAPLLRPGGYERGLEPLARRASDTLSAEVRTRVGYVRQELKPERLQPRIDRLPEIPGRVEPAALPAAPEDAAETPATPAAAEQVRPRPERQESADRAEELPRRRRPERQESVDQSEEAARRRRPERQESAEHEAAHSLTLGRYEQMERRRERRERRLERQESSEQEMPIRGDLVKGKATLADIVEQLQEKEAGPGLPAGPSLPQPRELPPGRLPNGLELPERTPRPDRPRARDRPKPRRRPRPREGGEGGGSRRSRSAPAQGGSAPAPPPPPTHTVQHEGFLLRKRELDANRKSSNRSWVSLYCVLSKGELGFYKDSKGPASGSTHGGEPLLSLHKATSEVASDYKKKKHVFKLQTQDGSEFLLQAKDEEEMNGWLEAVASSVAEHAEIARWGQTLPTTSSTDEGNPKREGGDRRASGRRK
Chain of UniProt Q92797 (Q92797 whole entry, looked up): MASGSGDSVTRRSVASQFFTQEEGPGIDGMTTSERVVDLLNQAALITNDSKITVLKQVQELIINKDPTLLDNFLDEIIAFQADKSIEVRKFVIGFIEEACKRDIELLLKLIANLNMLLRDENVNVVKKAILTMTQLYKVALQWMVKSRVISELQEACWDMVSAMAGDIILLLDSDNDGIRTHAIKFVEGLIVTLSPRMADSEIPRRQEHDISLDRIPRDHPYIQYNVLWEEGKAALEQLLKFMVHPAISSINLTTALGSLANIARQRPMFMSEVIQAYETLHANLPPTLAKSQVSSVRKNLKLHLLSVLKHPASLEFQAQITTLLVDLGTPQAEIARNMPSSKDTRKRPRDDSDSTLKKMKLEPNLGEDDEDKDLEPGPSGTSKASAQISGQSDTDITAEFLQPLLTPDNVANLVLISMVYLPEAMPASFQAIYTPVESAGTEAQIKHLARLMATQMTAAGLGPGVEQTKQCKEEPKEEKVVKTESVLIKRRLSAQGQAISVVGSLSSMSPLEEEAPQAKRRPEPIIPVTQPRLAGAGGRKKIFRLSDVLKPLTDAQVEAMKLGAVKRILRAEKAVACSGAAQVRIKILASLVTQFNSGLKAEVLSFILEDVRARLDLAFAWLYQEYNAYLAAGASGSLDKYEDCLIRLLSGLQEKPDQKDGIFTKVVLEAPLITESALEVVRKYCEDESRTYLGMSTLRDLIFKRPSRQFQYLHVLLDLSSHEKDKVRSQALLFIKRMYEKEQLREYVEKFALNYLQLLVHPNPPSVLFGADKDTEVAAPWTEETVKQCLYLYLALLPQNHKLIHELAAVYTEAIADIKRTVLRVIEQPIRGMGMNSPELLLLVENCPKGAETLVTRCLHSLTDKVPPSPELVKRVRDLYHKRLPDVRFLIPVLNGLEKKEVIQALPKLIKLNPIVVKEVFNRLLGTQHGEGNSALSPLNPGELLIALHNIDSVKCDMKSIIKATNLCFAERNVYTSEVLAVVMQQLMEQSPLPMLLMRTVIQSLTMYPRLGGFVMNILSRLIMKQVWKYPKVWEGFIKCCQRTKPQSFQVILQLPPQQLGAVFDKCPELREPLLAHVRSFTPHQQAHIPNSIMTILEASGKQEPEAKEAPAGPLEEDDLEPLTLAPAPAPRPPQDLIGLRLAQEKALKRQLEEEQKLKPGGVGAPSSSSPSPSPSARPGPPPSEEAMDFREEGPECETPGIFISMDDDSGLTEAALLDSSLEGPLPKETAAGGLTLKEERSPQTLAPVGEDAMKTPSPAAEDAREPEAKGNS
Chain of UniProt Q9H2K8 (Q9H2K8 whole entry, looked up): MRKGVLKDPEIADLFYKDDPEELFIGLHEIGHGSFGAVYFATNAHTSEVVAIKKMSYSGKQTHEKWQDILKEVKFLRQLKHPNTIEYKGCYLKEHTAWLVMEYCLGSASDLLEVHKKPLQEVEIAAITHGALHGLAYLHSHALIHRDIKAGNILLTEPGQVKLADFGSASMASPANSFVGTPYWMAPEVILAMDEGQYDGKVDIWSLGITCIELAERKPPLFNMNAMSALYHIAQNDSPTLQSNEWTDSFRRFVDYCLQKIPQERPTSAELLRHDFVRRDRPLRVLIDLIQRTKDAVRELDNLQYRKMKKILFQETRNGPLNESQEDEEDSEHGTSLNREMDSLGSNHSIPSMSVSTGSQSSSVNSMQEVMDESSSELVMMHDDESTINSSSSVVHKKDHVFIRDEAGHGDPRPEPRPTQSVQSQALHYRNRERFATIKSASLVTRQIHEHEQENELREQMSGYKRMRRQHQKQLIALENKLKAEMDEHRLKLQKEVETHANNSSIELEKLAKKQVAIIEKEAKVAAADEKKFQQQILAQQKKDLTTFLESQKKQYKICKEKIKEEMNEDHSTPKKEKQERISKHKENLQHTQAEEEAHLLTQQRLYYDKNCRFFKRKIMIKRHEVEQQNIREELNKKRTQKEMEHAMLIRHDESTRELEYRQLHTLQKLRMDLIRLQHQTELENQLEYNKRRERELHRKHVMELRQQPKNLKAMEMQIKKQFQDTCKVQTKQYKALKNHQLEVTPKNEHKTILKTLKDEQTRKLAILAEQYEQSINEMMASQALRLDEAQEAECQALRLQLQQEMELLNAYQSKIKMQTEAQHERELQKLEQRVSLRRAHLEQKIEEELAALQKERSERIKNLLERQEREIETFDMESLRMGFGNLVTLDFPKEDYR
Chain of UniProt Q9BVV7 (Q9BVV7 whole entry, looked up): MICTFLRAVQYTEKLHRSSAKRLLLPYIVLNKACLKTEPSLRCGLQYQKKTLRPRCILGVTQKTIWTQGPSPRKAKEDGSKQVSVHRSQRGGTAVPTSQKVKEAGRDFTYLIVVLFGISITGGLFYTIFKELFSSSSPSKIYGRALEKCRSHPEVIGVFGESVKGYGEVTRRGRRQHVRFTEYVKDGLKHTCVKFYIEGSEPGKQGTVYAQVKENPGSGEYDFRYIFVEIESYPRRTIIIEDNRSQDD
Chain of UniProt Q9Y5L4 (Q9Y5L4 whole entry, looked up): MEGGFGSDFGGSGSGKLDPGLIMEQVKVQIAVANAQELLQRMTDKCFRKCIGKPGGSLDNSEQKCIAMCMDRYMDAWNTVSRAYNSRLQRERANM

Target	log2 fold change [1]	log2 fold change [2]	log2 fold change [3]	log2 fold change [4]	log2 fold change (Nexturastat A)	log2 fold change (vemurafenib)	log2 fold change [5]	log2 fold change [6]	log2 fold change (givinostat)	log2 fold change (barasertib)	log2 fold change [7]	log2 fold change (volasertib)	log2 fold change [8]	log2 fold change (epoxomicin)	log2 fold change [9]	log2 fold change [10]	log2 fold change [11]	log2 fold change (rosiglitazone)	log2 fold change [12]	log2 fold change [13]
SRP72 (UniProt O76094)	0.024	-0.01	0.034	-0.009	0.171	0.037	0.09	0.046	0.143	0.078	-0.093	-0.518	0.119	0.001	-0.104	-0.034	0.03	0.047	0.119	-0.168
STAT3 (UniProt P40763)	0.012	0.001	-0.009	-0.008	0.005	0.101	0.102	0.017	0.089	0.064	-0.336 (active)	-0.767 (active)	0.056	0.002	-0.052	-0.059	0.052	0.063	-0.047	-0.275 (active)
STX17 (UniProt P56962)	-0.036	-0.064	-0.023	0.039	0.126	0.12	0.12	-0.07	0.152	0.011	-0.273	-0.357 (active)	-0.06	0.062	-0.067	0.011	-0.02	0.089	-0.126	-0.278
SPG11 (UniProt Q96JI7)	-0.384	0.068	-0.063	-0.182	0.359	-0.415	-0.008	-1.21	0.023	0.029	0.155	-0.294	0.017	-0.085	0.019	0.141	-0.216	-0.045	0.367	-1.24 (active)
TAOK3 (UniProt Q9H2K8)	0.028	-0.031	0.078	0.059	-0.054	0.092	0.115	0	-0.019	0.027	-0.005	-0.083	0.058	0.007	0.007	-0.019	0.059	0.001	-0.067	-0.059
SUCLA2 (UniProt Q9P2R7)	-0.038	-0.018	0.003	0.06	-0.083	0.047	0.008	-0.02	-0.003	0.064	0.013	-0.105	0.052	0.016	0.01	-0.049	0.018	0.065	-0.071	-0.05
TBC1D15 isoform 3 (UniProt Q8TC07)	0.076	-0.028	-0.003	-0.019	0.002	0.049	0.12	-0.015	0.046	0.068	-0.221	-0.485 (active)	0.04	0.004	-0.081	-0.024	0.031	0.05	0.018	-0.241 (active)
SPAG9 (UniProt O60271)	0.023	-0.045	0.002	0.004	0.039	0.028	0.053	0.014	0.06	0.037	-0.039	-0.168	0.046	0.028	-0.014	0.02	0.02	0.043	-0.009	-0.203
SRSF9 (UniProt Q13242)	-0.044	0.015	-0.083	-0.082	0.37	-0.116	0.076	0.075	0.151	-0.082	0.189	0.414	-0.004	-0.421	0.097	0.323	-0.106	-0.07	0.506	0.364
SPCS2 (UniProt Q15005)	0.011	0.004	0	0.3	-0.052	0.075	0.058	-0.011	-0.009	0.025	0.018	-0.006	0.02	0.091	-0.067	-0.009	0.038	0.029	-0.078	0.005
SSRP1 (UniProt Q08945)	-0.072	-0.049	0.018	0.091	-0.069	0.051	0.062	0.015	0.033	0.059	-0.121	-0.412 (active)	0.052	0.02	-0.073	0.007	0.01	0.052	-0.003	-0.067
TIMM21 (UniProt Q9BVV7)	0.014	0.008	0.035	0.058	-0.121	0.032	0.067	-0.005	0.005	0.034	-0.133	-0.286 (active)	0.034	-0.041	0.029	-0.028	-0.025	0.05	-0.044	-0.227
SYMPK (UniProt Q92797)	0.042	-0.004	0.05	0.005	-0.103	0.119	0.212	0.051	0.145	0.042	-0.341	-0.5 (active)	-0.289	0.073	-0.036	-0.026	0.123	0.13	0.076	-0.141
SNX3 (UniProt O60493)	-0.013	-0.064	0.073	-0.004	0.037	0.046	0.122	0.02	0.09	0.045	-0.071	-0.147	0.107	-0.033	-0.176	0.057	0.077	0.018	0.116	-0.319
TIMM13 (UniProt Q9Y5L4)	0.086	-0.048	0.03	0.143	-0.19	0.072	0.015	0.085	0.089	-0.035	0.019	-0.048	0.027	0.213	0.024	0	-0.032	0.029	-0.094	0.237
SPTBN4 (UniProt Q9H254)	-0.013	-0.037	0.144	0.025	0.039	-0.027	-0.036	-0.12	0.112	-0.013	0.051	-0.293	-0.025	-0.018	-0.065	-0.1	0.171	0.017	0.011	0.153
